Test results as given in PubChem BioAssay AID1346378 (National Center for Advancing Translational Sciences (NCATS), 2018).
About 540 (0.13%) of roughly 420,000 compounds were called active. This is one part of a sample in which actives are shown more often than they occur. A number with no mark means an inactive call. Cut-off read from the data, not from the text of the source: active = activity change below about -50%; inconclusive = mostly about -30% to -49%; inactive = weaker than that.
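Throughout, for activity change, negative = inhibition: -100% = wells without enzyme as full effect.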

The compounds below were run against Phosphatidylinositol 4-kinase type 2-alpha (Homo sapiens) (UniProt Q9BTU6) (assay: qHTS for small molecular inhibitors of PI4K2A). Details: purified PI4K2A, ADP-Glo luminescence, 1 h; at 76.9 µM, active compounds read low.
Chain of Phosphatidylinositol 4-kinase type 2-alpha (Homo sapiens) (Q9BTU6 whole entry, looked up): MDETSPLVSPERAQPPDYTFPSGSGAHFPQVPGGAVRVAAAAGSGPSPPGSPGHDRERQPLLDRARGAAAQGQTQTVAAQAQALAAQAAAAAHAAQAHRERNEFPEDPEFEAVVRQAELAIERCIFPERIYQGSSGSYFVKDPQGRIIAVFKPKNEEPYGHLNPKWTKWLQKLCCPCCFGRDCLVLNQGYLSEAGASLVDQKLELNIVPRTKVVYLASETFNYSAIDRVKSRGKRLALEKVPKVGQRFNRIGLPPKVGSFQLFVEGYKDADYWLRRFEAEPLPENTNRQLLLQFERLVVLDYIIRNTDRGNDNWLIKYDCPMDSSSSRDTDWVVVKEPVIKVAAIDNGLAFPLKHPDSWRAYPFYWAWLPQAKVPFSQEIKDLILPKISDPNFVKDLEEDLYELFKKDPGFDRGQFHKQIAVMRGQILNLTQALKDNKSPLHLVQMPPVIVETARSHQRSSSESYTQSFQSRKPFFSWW
In short: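 PI4K2A activity was measured by ADP-Glo luminescence: enzyme (4 ug/mL stock) and phosphatidylinositol (1.2 mM stock) in Tris pH 7.5/MgCl2/EGTA/Triton X-100 buffer were reacted with ATP (300 microM stock) for one hour at ambient temperature.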
Work on `CCc1ccccc1NC(=O)c1sc2nc3c(cc2c1N)CN(Cc1ccccc1)CC3` yielded an activity change, negative = inhibition of -2.17%.
`Nc1ncnc2c1c(I)cn2[C@@H]1C[C@H](N)[C@@H](O)[C@H]1O` was tested, and the activity change, negative = inhibition was -21.5%.
Work on `Cc1ccc(CCNC(=O)c2ccc3c(c2)N(Cc2cc(C)ccc2C)C(=O)c2ccccc2S3=O)cc1` (stereo not given) yielded an activity change, negative = inhibition of 3.89%.
In the case of `COc1cccc(C(=O)Nc2ccc3oc(-c4ccc5ccccc5c4)nc3c2)c1`, the activity change, negative = inhibition is reported as -2.82%.
In the case of `CC1=C(C(=O)OCC(C)C)C(c2ccc(OCc3ccccc3)cc2)N2C(=O)CCSC2=N1` (stereo not given), the activity change, negative = inhibition is reported as 5.39%.
With `Cc1nnc(C(=O)NC(C)(C)c2nc(C(=O)NCc3ccc(F)cc3)c(O)c(=O)n2C)o1` the activity change, negative = inhibition was -1.36%.
`CCC(C)NC(=O)Cn1c(=O)n(-c2ccc(Cl)cc2)c(=O)c2c3c(sc21)CCCC3` (stereo not given) was tested, and the activity change, negative = inhibition was -10.3%.
Compound `CCS(=O)(=O)N1CCc2cc(C(=O)NCc3ccc(OC)cc3)ccc21` has an activity change, negative = inhibition of -0.384%.
Compound `COc1ccc(CNC(=O)c2cc3cccc(OC)c3oc2=O)cc1` has an activity change, negative = inhibition of 3.69%.
For `COc1ccc(C2=NC3(CCCCC3)N(CC(=O)Nc3ccc(C(C)C)cc3)C2=O)cc1`, the activity change, negative = inhibition was -3.85%.
`NNC(=O)c1cnn(-c2ccccc2)c1C(F)(F)F` was tested, and the activity change, negative = inhibition was 3.06%.
`O=c1nc(N/N=C/c2ccco2)cn[nH]1` was tested, and the activity change, negative = inhibition was -22.5%.
`CCCCNC(=O)c1ccc2c(c1)NC(=O)C(C(C)C)N2` (stereo not given) was tested, and the activity change, negative = inhibition was -1.85%.
`CCOc1ccc(N/C=C/C(=O)c2ccccc2)cc1` was tested, and the activity change, negative = inhibition was -50.8% (active).
For `CCCCCn1c(=O)[nH]c2cc(C(=O)NCCN(C)CCCC)ccc2c1=O`, the activity change, negative = inhibition was 3.6%.
With `CCC(C)Cn1c(O)cc2nn(-c3nc4ccccc4s3)c(=O)c-2c1C` (stereo not given) the activity change, negative = inhibition was -52% (active).
`Cc1ccc2ncc(C(=O)Nc3ccc(OC(F)(F)F)cc3)c(=O)n2c1` was tested, and the activity change, negative = inhibition was -0.27%.
Work on `COC(=O)c1cc(NC(=O)CCS(=O)(=O)c2cc(Br)cc3c2N(C(=O)C2CC2)CC3)cc(C(=O)OC)c1` yielded an activity change, negative = inhibition of 1.45%.
`COC(=O)c1ccccc1NC(=O)c1cc(-c2ccccc2O)no1` gave an activity change, negative = inhibition of -2.41%.
In the case of `COc1cc(/C=C/C(N)=O)cc(OC)c1OC`, the activity change, negative = inhibition is reported as -0.706%.
`CO[C@H]1C=CO[C@@]2(C)Oc3c(C)c(O)c4c(O)c(c(/C=N/N5CCN(C)CC5)c(O)c4c3C2=O)NC(=O)/C(C)=C\C=C[C@H](C)[C@H](O)[C@@H](C)[C@@H](O)[C@@H](C)[C@H](OC(C)=O)[C@@H]1C` was tested, and the activity change, negative = inhibition was -8.76%.
`O=C(CSc1nnc(-c2ccccc2F)o1)Nc1cccc(C(F)(F)F)c1` was tested, and the activity change, negative = inhibition was 2.53%.
Compound `O=C1Cc2cc(S(=O)(=O)Nc3ccc(OC(F)(F)F)cc3)cc3c2N1CCC3` has an activity change, negative = inhibition of -2.44%.
In the case of `CNC(=O)c1ccc(-c2nc(CN3CCc4ccccc43)c(C)o2)cc1`, the activity change, negative = inhibition is reported as 2.42%.
`Cc1ccc(S(=O)(=O)c2cn(Cc3ccccc3)c3cc(N4CCCC4)c(F)cc3c2=O)c(C)c1` gave an activity change, negative = inhibition of 2.36%.
`O=C(O)/C(=C/c1c(C(=O)O)[nH]c2cc(Cl)cc(Cl)c12)c1ccccc1` showed an activity change, negative = inhibition of -3.01%.
With `COc1ccc(C(=O)Nc2ccccc2C(=O)N/N=C/c2ccc(O)c(OC)c2)cc1` the activity change, negative = inhibition was -68.9% (active).
For `Cc1cc(C)c(NC(=O)CN2C(=O)c3cccnc3Oc3ccc(Cl)cc32)c(C)c1`, the activity change, negative = inhibition was -3.1%.
`CCNC(=O)c1cnn(-c2ccccc2)c1-c1ccccc1` showed an activity change, negative = inhibition of 2.38%.
`CCN(CCCNC(=O)c1ccc(Sc2ccc(C)cc2)c(NC(C)=O)c1)c1cccc(C)c1` gave an activity change, negative = inhibition of 2.25%.
`O=C(Nc1ccc(Br)cc1)c1ccc(Br)c(S(=O)(=O)NCc2ccccc2)c1` showed an activity change, negative = inhibition of -0.252%.
`CN1CC[C@H](c2c(O)cc(O)c3c(=O)cc(-c4ccccc4Cl)oc23)[C@H](O)C1` gave an activity change, negative = inhibition of -3.75%.
Work on `CN(C)c1cc2c(Nc3ccc4c(cnn4Cc4ccccc4)c3)ncnc2cn1` yielded an activity change, negative = inhibition of -9.09%.
`CCOc1ccc(NS(=O)(=O)c2ccc(N)cc2)nn1` gave an activity change, negative = inhibition of -1.1%.
With `COc1ccc(-c2nc3ccccc3o2)cc1NC(=O)c1cc([N+](=O)[O-])ccc1N1CCOCC1` the activity change, negative = inhibition was -1.07%.
In the case of `NCC[C@H](O)C(=O)N[C@@H]1C[C@H](N)[C@@H](O[C@H]2O[C@H](CN)[C@@H](O)[C@H](O)[C@@H]2O)[C@H](O)[C@@H]1O[C@H]1O[C@H](CO)[C@@H](O)[C@H](N)[C@@H]1O`, the activity change, negative = inhibition is reported as “inactive”.
In the case of `CCOC(=O)c1cc2c(=O)n3ccccc3nc2n(Cc2ccco2)c1=NC(=O)c1ccc(F)cc1`, the activity change, negative = inhibition is reported as -8.37%.
`CCc1ccccc1NC(=O)c1ccc(F)c(S(=O)(=O)NC2CCCCCC2)c1` gave an activity change, negative = inhibition of 3.89%.
`CC(C)Sc1oc(-c2cccs2)nc1S(=O)(=O)c1ccc(Cl)cc1` gave an activity change, negative = inhibition of 2.5%.
For `O=C(NC1CC(=O)N(c2ccccc2)C1)c1ccco1` (stereo not given), the activity change, negative = inhibition was -1.35%.
`Cc1ccc(Oc2c(C(F)(F)F)oc3c(CN4CCCCC4)c(O)ccc3c2=O)cc1` showed an activity change, negative = inhibition of -2.18%.
`CC1(C)S[C@@H]2[C@H](N=CN3CCCCCC3)C(=O)N2[C@H]1C(=O)O` gave an activity change, negative = inhibition of -3.84%.
`CCc1ccccc1NC(=O)Cc1ccc(NC(=O)N2CCCCc3ccccc32)cc1` gave an activity change, negative = inhibition of -0.392%.
Compound `COc1cc(CNC(=O)c2cc3n(n2)CCCN(Cc2cccc(F)c2)C3=O)cc(OC)c1OC` has an activity change, negative = inhibition of -0.346%.
`Cc1oc2ncnc(N3CCOCC3)c2c1C(=O)NCCc1ccccc1` was tested, and the activity change, negative = inhibition was 5.54%.
Compound `CS(=O)(=O)N1CCc2cc(C(=O)Nc3ccccc3)ccc21` has an activity change, negative = inhibition of -7.3%.
Compound `Nc1ccc2c3c(cccc13)C(=O)NC2=O` has an activity change, negative = inhibition of -1.25%.
With `Cc1ccc(Cl)cc1NC(=O)C(C)n1nnc2sc(-c3ccccc3)cc2c1=O` (stereo not given) the activity change, negative = inhibition was 3.33%.
Work on `CCCc1c2oc(C(=O)O)cc(=O)c2cc2c(=O)cc(C(=O)O)n(CC)c12` yielded an activity change, negative = inhibition of 0.586%.
Compound `COc1cccc(-c2cc(C(=O)Nc3ccc(C)cc3)[nH]n2)c1` has an activity change, negative = inhibition of -3.12%.
